Results reported in PubChem BioAssay (NCI).
This is part of a sample that, as a whole, favours compounds with a hit. Of some 79,000 tested, about 15% had one in any assay. A number with no mark means an inactive call. Activity calls are given as the source filed them. No stated cut-off is given here; in the data, active means growth inhibition above about 70%; inactive means the rest.

Columns and labels:
[1] = NCI Yeast Anticancer Drug Screen. Data for the rad50 strain (AID 155);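 further: 0% = growth of vehicle-only cultures of the same strain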; settings: S. cerevisiae rad50 strain growth inhibition; at 50.0 µM; hits give high values
Outline: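 Readout: growth inhibition relative to vehicle-treated cultures. Compound exposure was carried out in a genetically defined yeast strain deficient in DNA damage repair.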

[2] = NCI Yeast Anticancer Drug Screen. Data for the mec2-1 strain (AID 157); settings: S. cerevisiae mec2-1 strain, at 50.0 µM, hits give high values
Outline: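 mec2-1 yeast strain, carrying an alteration in DNA damage repair or cell cycle control, was exposed to compounds; growth inhibition was measured relative to vehicle-treated controls.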

[3] = NCI Yeast Anticancer Drug Screen. Data for the sgs1 mgt1 strain (AID 161);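 further: 0% = growth of cultures given vehicle only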; settings: S. cerevisiae sgs1 mgt1 strain, at 50.0 µM, hits give high values
Outline: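 This yeast growth screen uses a strain with defined DNA-repair lesions; compound-treated growth is compared with vehicle-treated growth.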

[4] = NCI Yeast Anticancer Drug Screen. Data for the cln2 rad14 strain (AID 165);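 further: 0% = growth equal to vehicle treated cultures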; settings: S. cerevisiae cln2 rad14 strain, at 50.0 µM, hits give high values
Outline: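 Yeast carrying cln2 and rad14 alterations (cell cycle control and DNA damage repair) were exposed to compounds. Growth inhibition was measured against vehicle-treated controls.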

[5] = NCI Yeast Anticancer Drug Screen. Data for the bub3 strain (AID 167); settings: S. cerevisiae bub3 mutant strain, at 50.0 µM, hits give high values
Outline: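 Readout: yeast growth inhibition, expressed relative to vehicle-only wells. The test organism is a mutant strain from a panel with lesions in DNA repair or checkpoint genes.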

[6] = NCI Yeast Anticancer Drug Screen. Data for the mlh1 rad18 strain (AID 175); settings: S. cerevisiae mlh1 rad18 strain growth inhibition; at 50.0 µM; hits give high values
Outline: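 Growth inhibition of the yeast strain was measured after compound exposure and expressed relative to vehicle-treated controls. The strain carries defined defects in DNA damage repair.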

SMILES | growth inhibition [1] | growth inhibition [2] | growth inhibition [3] | growth inhibition [4] | growth inhibition [5] | growth inhibition [6]
Cc1ccc(C2CCCCC2)cc1Br | 5.7% | 4.25% | 4.4% | 3.15% | 9.45% | 28.3%
C/C=C/C1OCC(CC)C(CCC)O1 (centres undefined) | 36% | 11.2% | 1.85% | -36.8% | -17.9% | -1.15%
COc1cc(OC)c(NC(=O)C(Sc2nc(C)cc(C)c2C#N)c2ccccc2)cc1Cl (centres undefined) | -6.3% | -19.9% | -4.95% | 22.2% | 1.6% | 5.9%
CC(=O)OCC1CCC(COC(C)=O)CC1 (centres undefined) | 9.75% | -30.6% | -10.4% | -5.95% | 19.7% | -3.9%
Cc1c(Cl)cccc1NC(=S)NC(=O)c1ccccc1 | 23.7% | 28.2% | 14.8% | 0.4% | 35.4% | 18.1%
C=C1C(=O)C2CCC1C2 (centres undefined) | 32.4% | -24.6% | 23.8% | -3.2% | 7.8% | 8.25%
C=CCC(OC(C)=O)c1ccc(OC)c(OC)c1 (centres undefined) | 11.3% | 1.35% | 14.7% | -13.9% | 8.7% | 9.5%
CC(=O)N=c1ccc2nc3c(cc(N)c4ccccc43)oc-2c1 | 25.4% | 13.2% | 27.6% | 20.9% | 40.5% | 33.8%
C=C(OC(C)=O)c1ccccc1 | 6.45% | -12.4% | 5.8% | -7.25% | 28.3% | 0.05%
C/C(=N\N=C(/C)c1cccc([N+](=O)[O-])c1)c1cccc([N+](=O)[O-])c1 | -5.75% | -21% | 17.5% | -10.3% | 16.4% | -7.7%
O=C(O)c1cccc(-n2ncc(Cl)c(Cl)c2=O)c1 | 8.4% | -0.95% | 19.2% | 19% | 21.4% | 19.6%
CC(C)(N)CO[C@H]1C[C@H]2CC[C@@]1(C)C2(C)C | 11.8% | -5.7% | 2.4% | -26.4% | 10.2% | -6.15%
Cc1ccc(C(C)C)c(OCC(=O)O)c1 | 15.4% | 12% | 24.2% | 8.65% | -6.85% | 25.6%
CCOC(C=O)OCC | 0.6% | 6% | 4.35% | -9% | -4.3% | -10.9%
Oc1ccc(N=Cc2ccc(OCc3ccccc3)cc2)cc1 | 2.5% | -29.9% | 15.2% | 0.25% | 2.55% | -4.1%
Nc1ccn(C2CC(N)C(CO)O2)c(=O)n1 (centres undefined) | 16.1% | 7.15% | 9.25% | 19.8% | 6.9% | 32.4%
c1cc(CNCCNCc2ccncc2)ccn1 | -36% | -48% | -46.5% | -4.15% | -34% | -34.5%
NNC(=O)N/N=C1\C(=O)N(c2nccs2)C(=O)C(=O)C1c1nc2ccccc2s1 (centres undefined) | -26.1% | -21.8% | -33% | 10.8% | -5.15% | -19.4%
CN(C)c1ccc2nc3ccc(=[N+](C)C)cc-3oc2c1 | -27.8% | -12.4% | -27.7% | -250% | 6.1% | -12%
COc1nc(Nc2cccc(C(F)(F)F)c2)nc(OC)n1 | 8.5% | -8% | 15.4% | 7.9% | 23.2% | 6.25%

SMILES | growth inhibition [1] | growth inhibition [2] | growth inhibition [3] | growth inhibition [4] | growth inhibition [5] | growth inhibition [6]
COC(=O)Cc1cc(COC(C)=O)ccc1C | 0.05% | 0% | -0.7% | -57% | -17.2% | -7.8%
CC(C)C1CCC(C)C(O)C1 (centres undefined) | 26.7% | 6.35% | 8.55% | 8.9% | -0.55% | 12.8%
CC(C)c1ccccc1NC(=O)N1CCC(C(C)C)CC1 | -20.8% | -42.6% | -29.8% | -22.6% | -7% | -12.7%
Cc1ccc(NC(=O)c2ccccc2Cl)cc1 | 12.4% | -4.35% | -13.3% | -42% | -6.3% | 6.05%
O=C(NCc1ccccc1)c1cccc([N+](=O)[O-])c1 | 5.05% | 18.1% | 19.9% | -47% | 22.9% | 15.6%
CC(C)=CCC[C@@H](C)[C@H]1CC[C@@]2(C)C3=C(CC[C@]12C)[C@@]1(C)CC[C@H](O)C(C)(C)[C@@H]1CC3 | 12.7% | -24.8% | 21.8% | 9.85% | 11.7% | -7.3%
COc1ccc2c(c1)Nc1ccccc1S2 | -23.9% | -23.5% | -26.6% | -1.6% | -14.6% | -16.2%
c1ccc(Oc2c3ccccc3nc3ccccc23)cc1 | 2.75% | -18.4% | -13.2% | 4.25% | -5.7% | 87.9% (active)
O=C(O)CSCC(=O)Nc1cc(C(F)(F)F)ccc1Cl | -28.1% | -36.6% | -25.8% | -22.9% | -11.3% | -11.2%
CCOC(=O)CNC(=O)Sc1ccc(C(C)(C)C)cc1 | 88.2% (active) | 88.2% (active) | 84.2% (active) | 70.2% (active) | 76.7% (active) | 61.8%
COC(=O)c1ccc([N+](=O)[O-])c(C)c1 | -33.2% | -30.9% | -50.2% | -9.9% | -25.1% | -27.6%
Cc1ccc(C)c(CN(C)C)c1O | -0.8% | -1.45% | 4.9% | 25.1% | -11.1% | 22.9%
Cc1[nH]c(=S)[nH]c(=O)c1C | -5.1% | -28.3% | -35.6% | -3.4% | -34.4% | -1.7%
Nc1nc(Cl)cc(Cl)n1 | 6.65% | 3.15% | 0% | 5.05% | 2.85% | 3.25%
Cc1ccc(S(N)(=O)=O)cc1Cl | 10.1% | -20.1% | 13.2% | 5.8% | -1.5% | 16.6%
COc1ccc(C)cc1NC(=O)SC(C)C | -9.75% | -18.9% | 9.4% | -5.2% | 18.4% | 6.1%
O=C(CCl)Oc1ccc([N+](=O)[O-])cc1 | 20.8% | 21.9% | 23.8% | 11.7% | 19.8% | 26.6%
COc1cc2c(c(OC)c1OC)-c1ccc(SC)c(=O)cc1[C@@H](NC1OC(CO)C(O)C(O)C1O)CC2 (some centres undefined) | -10.6% | -1.85% | 5.25% | 6.2% | 5.05% | 3.45%
CC(=O)NNC(=S)/N=C\C(C(=O)c1ccccc1)=C(/O)c1ccccc1 | -41.4% | -28.8% | -14.4% | 2% | -15.4% | -19.2%
